{"source": "paper PMC5540273", "about": "(PLoS ONE, 2017);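 note: KINOMEscan kinase panel screen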"}
{"tested_on": "WNK3", "details": "concentration: 1 μM, replicates: in singlicate; n = 1", "units": {"%Inh": "%"}}
{"smiles": "CCn1c(-c2nonc2N)nc2c(C#CC(C)(C)O)ncc(OCCCCN)c21.O=C(O)C(F)(F)F.O=C(O)C(F)(F)F", "note": "[GSK507274]", "%Inh": 21}
{"smiles": "COc1cc2c(cc1OCCN1CCNCC1)ncc1c3ccc(C#N)cc3[nH]c21", "%Inh": 7}
{"smiles": "COc1cccc(C(=O)Nc2cccc(Oc3ccc4nc(NC(=O)C5CC5)cn4n3)c2)c1", "%Inh": 0}
{"smiles": "FC(F)(F)c1ccc(/C=C/c2cncnc2Nc2ccc3[nH]c(Cc4ccccc4)nc3c2)cc1", "note": "[GW709199]", "%Inh": 0}
{"smiles": "Cc1cccc(Nc2nc(N[C@H]3CCNC3)ncc2C(N)=O)c1.Cl", "note": "[GSK2197149]", "%Inh": 0}
{"smiles": "NCCCC(NC(=O)c1cc(Br)c(-c2ccnc3[nH]ccc23)s1)c1ccccc1.O=C(O)C(F)(F)F.O=C(O)C(F)(F)F", "note": "(stereo not drawn) [GSK1287544]", "%Inh": 11}
{"smiles": "CC(C)(C)c1ccc2nccc(Nc3cccc(O)c3)c2c1", "note": "[GW856795]", "%Inh": 40}
{"smiles": "c1ccc(-c2n[nH]cc2Nc2ccnc3ccccc23)nc1", "note": "[GW694077]", "%Inh": 15}
{"smiles": "COc1cccc(NC(=O)NC2CCN(c3ccnc(Nc4cc(OC)c(OC)c(OC)c4)n3)C2)c1", "note": "(stereo not drawn) [GSK1379763]", "%Inh": 26}
{"smiles": "COC(=O)Nc1nc2ccc(Oc3ccc(NC(=O)Nc4cc(C(F)(F)F)ccc4F)cc3)cc2n1C.Cl", "note": "[GW692089]", "%Inh": 46}
{"smiles": "COc1cccc(C2=C(Nc3ccc(Cl)c(C(=O)O)c3)C(=O)NC2=O)c1", "note": "[SB-390769]", "%Inh": 100}
{"smiles": "COc1cc(Nc2nccc(-c3c(-c4cccc(NC(=O)c5c(F)cccc5F)c4)nn4ccccc34)n2)cc(OC)c1OC", "note": "[GSK323521]", "%Inh": 54}
